Here are results for seven compounds from PubChem BioAssay (Tox21).

Each structure is given as a SMILES string. “And” between values parts separate entries of the source, which are not always exact repeats. Equal entries are not always repeated. Values without a mark were called inactive. Records with an inconclusive call do not appear. The source made the active and inactive calls. Unless noted, the call rests on the fitted dose curve; in most records, active means well fitted curve in the direction sought with a large enough effect in the repeat runs; inconclusive means weak or mixed curves; inactive means no such curve, though single readings can be large; an effect the other way counts as inactive or inconclusive.

Assay [1] in a line: qHTS assay to identify small molecule agonists of the hypoxia (HIF-1) signaling pathway - cell viability counter screen (AID 1224844; calls by dose curve; further: nearly all actives have a fitted effect of over 50% in size; further: potency means the concentration at half of the fitted maximal effect). A digest of the protocol:
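Viability counter screen: HRE-bla ME-180 cells plated 5 hrs before compound addition, treated 17 hrs at 37C and 5% CO2, then CellTiter-Glo added after the FRET reporter read; luminescence after 30 min.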
(In general: In qHTS, concentration-response curves come from the screen itself.)

Assay [2] is described as follows: qHTS assay to identify small molecule agonists of H2AX (AID 1224845; active means well fitted activation curve with a large enough effect in the signal ratio in the repeat runs, not every such curve was filed as active; the % refers to the signal ratio). An outline of the steps:
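Phospho-H2AX Ser139 measured by HTRF (ex 320 nm; em 665 and 620 nm) after 24 hr antibody incubation. Compounds, 15 concentrations, 0.76% DMSO, were applied to CHO-K1 cells for 3hr at 37C before lysis.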

Assay [3] in a line: qHTS RealTime-Glo MT Cell Viability Assay in HepG2 cells - 24 hour (AID 1224867). Further: nearly all actives have a fitted effect of over 50% in size. Further: potency means the concentration at half of the fitted maximal effect. An outline of the steps: (§1)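 HepG2 suspension premixed with RealTime-Glo reagents is plated at 600 cells per well and left 5 h at 37 C/5% CO2. Compounds in DMSO then go in, and bioluminescence reflecting viable cell number is recorded over 40 h.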
Assay [4] is described as follows: qHTS RealTime-Glo MT Cell Viability Assay in HEK293 cells - 32 hour (AID 1224868). Further: nearly all actives have a fitted effect of over 50% in size. Further: potency means the concentration at half of the fitted maximal effect. A digest of the protocol:
(§2)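 Reads taken at 0, 8, 16, 24, 32 and 40 h from the same wells. HEK293 cells (600/well) carried RealTime-Glo reagents from seeding, with compound added after a 5 h settle at 37 C.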

Assay [5] in a line: A CellTox Green Cytotoxicity Assay to monitor cytotoxicity in HEK293 cells - 0 hour (AID 1224869). Further: nearly all actives have a fitted effect of over 50% in size. A digest of the protocol: (§3)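 Dead-cell fluorescence measured kinetically: asymmetric cyanine dye, HEK293, 600 cells/well, 5 h settle, 23 nL cpd/DMSO, 37 C, reads 0–40 h every 8 h.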
Assay [6] is described as follows: qHTS RealTime-Glo MT Cell Viability Assay in HepG2 cells - 40 hour (AID 1224870). Further: nearly all actives have a fitted effect of over 50% in size. Further: potency means the concentration at half of the fitted maximal effect. An outline of the steps: (§4)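 Real-time viability: cells seeded at 600 per well together with NanoLuc and cell-permeant prosubstrate, compounds added after 5 h incubation. Luminescence tracked at 0, 8, 16, 24, 32 and 40 h of exposure.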
A short description of assay [7]: A CellTox Green Cytotoxicity Assay to monitor cytotoxicity in HEK293 cells - 40 hour (AID 1224871). Further: nearly all actives have a fitted effect of over 45% in size. Further: potency means the concentration at half of the fitted maximal effect. A digest of the protocol: as §3
The nature of assay [8]: qHTS RealTime-Glo MT Cell Viability Assay in HEK293 cells - 16 hour (AID 1224872). Further: nearly all actives have a fitted effect of over 50% in size. Further: potency means the concentration at half of the fitted maximal effect. An outline of the steps:
as §2

Assay [9] in a line: qHTS RealTime-Glo MT Cell Viability Assay in HepG2 cells - 8 hour (AID 1224873). Further: nearly all actives have a fitted effect of over 55% in size. Further: potency means the concentration at half of the fitted maximal effect. An outline of the steps:
as §4

A short description of assay [10]: qHTS RealTime-Glo MT Cell Viability Assay in HEK293 cells - 40 hour (AID 1224874). Further: nearly all actives have a fitted effect of over 50% in size. Further: potency means the concentration at half of the fitted maximal effect. The following applies: RealTime-Glo luminescence; max response: hits give low values. A digest of the protocol: (§5)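 600 HEK293 cells per well, dispensed already mixed with RealTime-Glo MT reagents. Compound dosing came 5 h later. The same wells were read for luminescence at 0, 8, 16, 24, 32 and 40 h of exposure at 37 C.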

A short description of assay [11]: A CellTox Green Cytotoxicity Assay to monitor cytotoxicity in HEK293 cells - 24 hour (AID 1224875). Further: nearly all actives have a fitted effect of over 45% in size. A digest of the protocol: as §3
The nature of assay [12]: A CellTox Green Cytotoxicity Assay to monitor cytotoxicity in HepG2 cells - 16 hour (AID 1224876). Further: nearly all actives have a fitted effect of over 45% in size. Further: potency means the concentration at half of the fitted maximal effect. A digest of the protocol: (§6)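 First, HepG2 cells (600/well) mixed with reagent were plated; second, after 5 h at 37 C they received compounds via pintool; third, fluorescence was measured at 0 h through 40 h at 8 h intervals.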
Assay [13] can be described thus: qHTS RealTime-Glo MT Cell Viability Assay in HepG2 cells - 32 hour (AID 1224877). Further: nearly all actives have a fitted effect of over 55% in size. Further: potency means the concentration at half of the fitted maximal effect. A digest of the protocol: as §1
A short description of assay [14]: A CellTox Green Cytotoxicity Assay to monitor cytotoxicity in HepG2 cells - 24 hour (AID 1224878). Further: nearly all actives have a fitted effect of over 45% in size. Further: potency means the concentration at half of the fitted maximal effect. A digest of the protocol:
as §6

Assay [15] is described as follows: qHTS RealTime-Glo MT Cell Viability Assay in HEK293 cells - 0 hour (AID 1224880). A digest of the protocol: as §5
A short description of assay [16]: qHTS assay to identify small molecule antagonists of the estrogen related receptor (ERR) signaling pathway from Tox21 library (AID 1224848). Further: nearly all actives have a fitted effect of over 50% in size. Further: potency means the concentration at half of the fitted maximal effect. A digest of the protocol:
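Luciferase luminescence (ONE-Glo, 30 min room temperature) was the read-out. Cells of the NTP-supplied ERR line, 2,000 per well, were given 6 h at 37 C before compound addition in DMSO and 18 h exposure at 37 C.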

Assay [17] is described as follows: qHTS assay to identify small molecule agonists of the estrogen related receptor (ERR) signaling pathway from Tox21 library (AID 1224849; calls by dose curve; further: nearly all actives have a fitted effect of over 15% in size). Particulars: ERR reporter cell line, ONE-Glo luciferase, 18 h. A digest of the protocol: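 Quantitative HTS in agonist format: NTP ERR cell line, compounds transferred in DMSO after 6 h plating, 18 h incubation at 37 C, ONE-Glo luminescence endpoint.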

A short description of assay [18]: A CellTox Green Cytotoxicity Assay to monitor cytotoxicity in HepG2 cells - 40 hour (AID 1224879). Further: nearly all actives have a fitted effect of over 40% in size. Further: potency means the concentration at half of the fitted maximal effect. A digest of the protocol: as §6
Assay [19] is described as follows: qHTS assay to identify small molecule agonists of H2AX - cell viability counter screen (AID 1224847; calls by dose curve; further: nearly all actives have a fitted effect of over 30% in size; further: potency means the concentration at half of the fitted maximal effect). An outline of the steps:
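CHO-K1 cells plated overnight at 37C, then exposed 3 h at 37C to compounds at 15 concentrations (0.76% DMSO final). Viability by CellTiter-Glo luminescence after 30 min at room temperature.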
On the % scale 0 is the no-effect control and ±100 the full control effect.

As for `O=P(OCC(Br)CBr)(OCC(Br)CBr)OCC(Br)CBr` (centres undefined), the Potency result in assay [1], in [2], in assay [3], in assay [5], in assay [6] and in [7] was “inactive” each time. Moreover, the Potency entry in assay [9], in [11], in assay [12], in [13] and in assay [14] was “inactive” each time. The Potency in assay [4] was 27.9 µM (active); in assay [8], 22.2 µM (active); in [10] it was 27.9 µM (active). In [15], the compound was called inactive.

Regarding `CCOC(=O)c1cncn1C(C)c1ccccc1` (centres undefined), the Potency entry in assay [1], in [2], in assay [16], in assay [4], in [5] and in assay [6] was “inactive” each time. In addition, the Potency entry in assay [7], in [8], in assay [9], in [11], in [12] and in assay [13] was “inactive” in each case. Besides, the Potency entry in [14] and in assay [18] was “inactive” each time. Besides, the activity change, positive = activation in assay [17] (at 42.5 µM (top of the series)) is -0.608%. Besides, the max response in [10] is 3.04%. The compound was called inactive in assay [15].

`CCCC[N+]1(C)[C@@H]2CC(OC(=O)[C@H](CO)c3ccccc3)C[C@H]1[C@@H]1O[C@@H]12` (some centres undefined): the Potency result in assay [1], in assay [2], in assay [19], in assay [3], in assay [4] and in [5] was “inactive” in each case. In addition, the Potency entry in assay [6], in assay [7], in assay [8], in assay [9], in [12] and in assay [13] was “inactive” throughout. Besides, the Potency entry in assay [14] and in assay [18] was “inactive” each time. Also, the max response in assay [10] is 2.06%. Further, in assay [15], the compound was called inactive.

For the compound `CCOC(=O)c1cn2nc(OP(=S)(OCC)OCC)cc2nc1C`, the Potency result in assay [1], in [2], in assay [3], in assay [5], in [6] and in [7] was “inactive” each time. Besides, the Potency entry in assay [12], in assay [13] and in assay [14] was “inactive” in each case. Further, the Potency was 34.4 µM (active) in assay [16], 13.8 µM (active) in assay [4], 17.4 µM (active) in [8] and 15.5 µM (active) in assay [10]. Also, in assay [17] (at 92.4 µM (top of the series)), the activity change, positive = activation is -40.1%. For the same compound, the outcome in [15] was inactive.

Turning to `Cc1ncc(C[n+]2csc(CCO)c2C)c(N)n1`, the Potency result in [1], in [2], in assay [19], in assay [3], in assay [4] and in assay [5] was “inactive” throughout. Besides, the Potency result in assay [6], in assay [7], in [8], in [9], in assay [11] and in assay [12] was “inactive” in each case. Further, the Potency result in [13] and in assay [14] was “inactive” in each case. In addition, the max response in assay [10] is -4.98%. For the same compound, the compound was classed as inactive in assay [15].

For the compound `CCCCCCCCn1sccc1=O`, the Potency in assay [1] was 4.91 µM (active) and 3.63 µM (active); in [19], 50.6 µM (active) and 26.5 µM (active); in [16], 17.3 µM (active) and 9.05 µM (active); in [3], 43.7 µM (active) and 16.2 µM (active); in assay [4] it was 11 µM (active) and 12.9 µM (active); in assay [6] it was 43.7 µM (active) and 14.5 µM (active). For the same compound, the Potency was 55.1 µM (active) and 20.4 µM (active) in assay [7]; 13.8 µM (active) and 14.5 µM (active) in assay [8]; 43.7 µM (active) and 16.2 µM (active) in assay [9]; 11 µM (active) and 12.9 µM (active) in assay [10]; 55.1 µM (active) and 25.7 µM (active) in assay [12]; 43.7 µM (active) and 16.2 µM (active) in [13]. For the same compound, the Potency in assay [14] is 49.1 µM (active) and 25.7 µM (active); in assay [18], 43.7 µM (active) and 20.4 µM (active). Further, the Potency result in assay [2] and in [5] was “inactive” each time. Moreover, the activity change, positive = activation in assay [17] (at 92.4 µM (top of the series)) is -82.6% and -70%.

In the case of `CCC1(C2=NCCN2)Cc2ccccc2O1` (centres undefined), the Potency result in [1], in [2], in [19], in assay [16], in [3] and in assay [4] was “inactive” throughout. The Potency entry in assay [5], in assay [6], in [7], in assay [8], in [9] and in assay [11] was “inactive” each time. Further, the Potency result in assay [12], in assay [13] and in [14] was “inactive” each time. In [17] (at 42.5 µM (top of the series)), the activity change, positive = activation is 5.71%. Moreover, in assay [10], the max response was 7.14%. In assay [15], the compound was called inactive.
